High-throughput results (PubChem)
Most compounds without a hit are left out; they make up all but 4% or so of the library.
TROY signal inh = inhibitors of TROY-dependent NF-kB signaling; AID 1347056; Q293 LMP1-TROYcd NF-kB luciferase reporter, 4 h; 360,000 compounds, 0.98% hits; inhibition, % at 10 µM;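 active means compounds whose plate-normalised and pattern-corrected inhibition of the luciferase reporter signal at the single screening dose is 50% or more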
LMP1 NFkB inh = reduces LMP1-driven NF-kappaB luciferase signal | LMP1-induced NF-kappaB luciferase reporter cells, luminescence | inhibition, % at 12.5 µM | 350,000 compounds, 0.69% hits | AID 504558; in the data active means inhibition above about 41%; inconclusive means no clear call, values can overlap the other calls;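 further: 0% = neutral control wells and 100% = reference inhibitor control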
HIF-2a block = HIF-2a inhibition. 360,000 compounds, 0.72% hits. inhibition, % at 18.8 µM. 786-0 RCC cells HIF-2a reporter, luciferase luminescence, overnight;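 active means inhibition of the luminescence signal of 40% or more relative to plate controls, in a single-dose primary screen at 18.75 µM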
Peg3 prom inh = Peg3 promoter activity inhibition; HeLa PEG-Prom luciferase reporter, luminescence, overnight; inhibition, % at 20 µM; 360,000 compounds, 1.7% hits; AID 588405;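 active means inhibition of at least 50% at 20 µM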
TWEAK Fn14 block = inhibitors of TWEAK-Fn14 interaction signaling. TWEAK-stimulated Fn14 reporter cells, luciferase luminescence, 8 h. inhibition, % at 10 µM. 360,000 compounds, 2% hits; in the data active means inhibition above about 50%
TRPM1 prom inh = MITF TRPM1 promoter inhibition in SK-MEL-5 cells | SK-MEL-5 TRPM1 promoter luciferase, 24 h | inhibition, % at 12.5 µM | 330,000 compounds, 0.83% hits;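 active means mean inhibition across replicates of 60% or more, whatever share of single replicates reaches that level; inconclusive means some that reach 60%, reason not given; inactive means mean inhibition across replicates below 60%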
* hit, by the source's call; ? = inconclusive; nt = no result given.

SMILES	TROY signal inh	LMP1 NFkB inh	HIF-2a block	Peg3 prom inh	TWEAK Fn14 block	TRPM1 prom inh
O=C(c1ccc2n[nH]nc2c1)N1CCN(c2ccc(C(F)(F)F)cn2)CC1	24.6	12.5	7.7	7.1	2.7	0.0
Cc1cc(NCC2CCCCC2)nc2ccccc12	-58.0	-12.6	-126.4	-78.1	-4.2	-59.5
CC(=O)NCCc1ccc(C(=O)COC(=O)c2ccco2)cc1	9.2	-10.7	-47.9	-102.2	56.3*	-31.5
Cn1nccc1C(=O)N/N=C/c1c(O)ccc2ccccc12	-17.4	76.4*	-75.3	25.4	-37.8	72.0*
COc1ccc(-c2nc(CS(=O)CC(=O)NCCCN3CCOCC3)c(C)o2)cc1OC (stereo not given)	-8.6	-1.2	1.7	-5.4	-0.1	-2.6
O=C(CSc1nnc(-c2ccccc2O)n1-c1ccccc1)Nc1cccc(C(=O)O)c1	-6.9	5.8	24.2	18.6	-1.5	8.7
CC(C)(C)OC(=O)N1CCN(C(=O)c2ncn(Cc3ccccc3)c2C(=O)N2CCN(C(=O)OC(C)(C)C)CC2)CC1	7.3	0.2	-9.1	6.7	14.3	-7.5
Cc1ccc(-c2nc(-c3cccnc3)no2)cc1	-7.1	-10.2	-149.5	-199.9	35.9	-65.1
CCN(CC)S(=O)(=O)c1ccc(/C=C/C(=O)Nc2ccc(F)c(F)c2F)cc1	6.7	23.5	-56.6	-40.6	39.1	18.7
O=C(NC1CCCCC1)C(c1ccncc1)n1c(=O)c(-c2cc3ccccc3[nH]2)nc2ccccc21 (stereo not given)	nt	nt	-75.6	nt	nt	nt
Cc1c(C(=O)NN2CCOCC2)oc2c1ccc1ccccc12	-10.8	10.7	-14.8	-9.9	-4.7	-0.8
O=C(NCc1ccc(F)cc1)C(c1ccc(Cl)cc1)N(C(=O)c1csnn1)C1CC1 (stereo not given)	12.2	-5.1	3.2	17.3	13.9	-4.1
Cc1csc2ncnc(N3CCN(C(=O)Nc4ccc(OC(F)(F)F)cc4)CC3)c12	39.7	18.7	38.2	27.1	62.6*	9.6
O=C(NCc1ccco1)C1CC(=O)N(c2cccc(Cl)c2)C1 (stereo not given)	-11.4	65.3*	0.8	14.9	8.4	-12.2
Cc1ccccc1NNC(=O)C(=O)NNc1ccccc1C	-32.2	-26.0	8.9	6.6	9.9	9.1
O=C(NCc1ccco1)/C(=C\c1cccnc1)NC(=O)c1ccccc1F	5.4	-4.9	20.0	-2.3	0.8	5.6
COc1ccc2cc(C)c3nnc(SCC(=O)Nc4nc(-c5ccc(F)cc5)cs4)n3c2c1	14.3	-22.5	-7.2	65.5*	-22.0	37.7
COc1cccc(/C=C(/C#N)c2nc3ccccc3[nH]2)c1OC(C)C(=O)O (stereo not given)	-13.8	-11.9	-178.6	26.0	-17.0	-13.7
Cc1cc(C(=O)Nc2ccc3c(c2)OCCO3)ccc1[N+](=O)[O-]	26.0	3.5	-58.9	-45.1	62.4*	9.0
COC(=O)C1=C(C)N(c2ccc(Cl)cc2)/C(=C/c2ccc(O)cc2)C1=O	15.7	3.9	9.4	34.6	57.0*	16.3
COc1ccc([N+](=O)[O-])cc1NCc1cccc([N+](=O)[O-])c1	-5.1	-2.8	-8.4	-4.3	-10.0	-2.3
CCOc1cc(N(CC)CC)ccc1/C=C(/C#N)c1nc2ccccc2[nH]1	59.8*	-33.5	-99.0	-136.2	69.5*	-26.2
O=S(=O)(N/N=C/c1ccc(OC2CSC2)cc1)c1ccccc1	0.5	-6.7	5.4	14.1	6.7	-5.6
CCCCN(C)C(=O)c1sc(=O)n(Cc2ccc(Cl)c(Cl)c2)c1C	6.0	nt	8.2	16.5	-0.4	nt
Cc1cc(C)cc(N2C(=O)C=CC2=O)c1	-8.2	20.8	-36.3	106.2*	12.8	50.9
SMILES	TROY signal inh	LMP1 NFkB inh	HIF-2a block	Peg3 prom inh	TWEAK Fn14 block	TRPM1 prom inh
Cc1ccccc1NC(=O)C(Cl)=C(Cl)Cl	-5.1	90.0*	-40.9	55.0*	11.7	35.5
Cc1cc(NC(=O)c2ccc(Cn3cc([N+](=O)[O-])cn3)o2)no1	11.2	0.9	2.3	22.3	3.0	0.6
CC(C1CC1)N(Cc1ccccc1)C(=S)Nc1ccccc1Cl (stereo not given)	85.7*	-3.1	10.2	0.7	6.6	10.3
CCOC(=O)C1=CCN(S(=O)(=O)c2cccc(Cl)c2)C1c1ccc(F)cc1 (stereo not given)	-1.0	nt	17.7	34.6	14.8	nt
Cn1cc(C(=O)c2ccc(Cl)cc2Cl)cc1C(=O)N/N=C(\N)COc1ccccc1	nt	7.3	11.3	25.8	16.0	-2.2
CCCNc1ncc2c(=O)[nH][nH]c(=O)c2n1	-14.5	3.4	7.1	12.8	-0.6	8.1
COC(=O)c1c(C)oc2ccc(N(C(=O)c3ccncc3)S(=O)(=O)c3ccc(C)cc3)cc12	59.2*	25.8	0.6	19.8	56.2*	40.5
Cc1cc(C)nc(NC(=O)c2ccc(C)c([N+](=O)[O-])c2)n1	-8.1	-201.7	21.2	8.8	-13.6	7.4
O=S(=O)(c1ccc(Br)cc1F)N1CCCCC1CCO (stereo not given)	10.8	-6.9	-5.9	17.0	3.4	-12.7
COc1ccc(N=Nc2ccc(O)c3ncccc23)cc1	-9.0	?	-38.9	-32.2	-47.6	68.8*
CNS(=O)(=O)c1ccc2c(c1)NC(=O)C1CCCN21 (stereo not given)	3.6	-2.9	17.8	81.5*	38.8	2.8
Cc1c(/C=N/NC(=O)c2cccnc2)c2ccccc2n1Cc1ccccc1	11.6	3.2	-3.6	19.0	55.5*	22.0
Cc1ccc(COc2cccc(/C=N/NC(=O)c3nnn(-c4nonc4N)c3C)c2)cc1	-57.9	-25.9	-132.2	77.2*	-133.3	4.2
Cn1c(=NC(=O)c2ccccc2[N+](=O)[O-])sc2cc(S(C)(=O)=O)ccc21	6.7	-1.8	-177.8	-228.3	51.2*	-46.6
CCCc1c(O)c2ccccc2[nH]c1=O	nt	-3.8	5.9	9.4	79.8*	-4.7
Cc1cc(C(=O)CN2C(=O)c3ccccc3C2=O)c(C)n1Cc1cccs1	-2.2	50.4*	32.5	12.1	83.2*	5.6
Cc1ccc(NC(=O)/C=C/c2ccc(S(=O)(=O)N3CCOCC3)cc2)cc1S(=O)(=O)N(C)C	53.5*	11.4	11.2	41.7	68.0*	21.4
COc1ccc(OCCN2CCN(C(=O)c3ccc(OC)c(OC)c3)CC2)cc1	14.0	7.3	8.9	0.4	9.1	-0.4
CN(C(=O)COC(=O)CSc1ccccc1)c1c(N)n(Cc2ccccc2)c(=O)[nH]c1=O	12.3	9.4	7.8	2.1	-42.7	nt
O=c1c2sc(-c3ccccc3)cc2nc2n1CCC2	22.1	23.7	-35.2	-57.0	74.0*	11.9
Cc1nn2cc(-c3ccc(-c4ccccc4)cc3)nc2s1	nt	-7.3	-207.0	-194.7	35.7	-38.8
c1ccc(-c2csc(NNC3=NCCCCC3)n2)cc1	52.8*	-66.9	-152.1	-188.9	41.3	-15.9
COc1ccc(C(=O)c2coc3ccc(OC(C)=O)cc23)cc1	-4.2	0.9	-323.0	-206.8	56.8*	-68.0
